# Measured values published in PubChem BioAssay (EPA / NIEHS).
# Records with an inconclusive call do not appear. The source made the active and inactive calls. Rule for the calls: active = hit-call score of the fitted dose curve at least 0.9, where 1 is the maximum; inconclusive = response in the unintended direction; inactive = score below 0.9.
# Legend:
# [1] = target: human Adrenergic, Alpha 2c Receptor (Adra2C), ADRA2C (gene 152) (UniProt P18825); test: NVS_GPCR_hAdra2C: NovaScreen (NVS) G Protein-Coupled Receptor Assay for human Adrenergic, Alpha 2c Receptor (Adra2C) (AID 2283259)
# In short: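 Screened first in duplicate at 25 uM, with actives then run as concentration series. Membranes from Sf9 cells were exposed for 1 h, and displacement of radioligand was counted after filtration, using DMSO as baseline.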
# [2] = target: D(1A) dopamine receptor (Homo sapiens) (UniProt P21728); test: NVS_GPCR_hDRD1: NovaScreen (NVS) G Protein-Coupled Receptor Assay for human Dopamine Receptor D1 (DRD1) (AID 2283269)
# In short: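 HEK293-derived receptor preparation; radioligand competitive displacement; 1 h; filtration + scintillation counting. DMSO = negative control/baseline. Primary: 25 uM, duplicate; secondary: concentration–response for actives.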
# [3] = target: human Adrenergic, Beta 3 Receptor (Adrb3), ADRB3 (gene 155) (UniProt P13945); test: NVS_GPCR_hAdrb3: NovaScreen (NVS) G Protein-Coupled Receptor Assay for human Adrenergic, Beta 3 Receptor (Adrb3) (AID 2283262)
# In short: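 A cell-free filter binding assay read by scintillation counting, with displacement of a specific radioligand measured after 1 hour. The receptor source was SK-N-MC extracts (cells pretreated with isoproterenol and 8-bromo-cAMP). Compounds were first tested at 25 uM in duplicate and then in concentration series.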
# [4] = target: human Dopamine Receptor D2 (DRD2), DRD2 (gene 1813) (UniProt P14416); test: NVS_GPCR_hDRD2s: NovaScreen (NVS) G Protein-Coupled Receptor Assay for human Dopamine Receptor D2 (DRD2) (AID 2283266)
# In short: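 Test compound (25 uM, duplicate in the primary screen; concentration series at follow-up) competed with radioligand for human DRD2 in CHO-derived membrane protein. Filter-based scintillation counting was done 1.5 hours after dosing, with loss of signal analysed against DMSO.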
# [5] = target: human Endothelin Receptor Type A (ETA), EDNRA (gene 1909) (UniProt P25101); test: NVS_GPCR_hETA: NovaScreen (NVS) G Protein-Coupled Receptor Assay for human Endothelin Receptor Type A (ETA) (AID 2283265)
# In short: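 Binding of radioligand to membrane protein extracted from SH-SY5Y cells was read by filtration and scintillation after 3 h. Compounds were screened at 25 uM in duplicate, with hits followed up in singleton concentration series to 50 uM.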
# [6] = target: human Neurokinin, NK2 Receptor, TACR2 (gene 6865) (UniProt P21452); test: NVS_GPCR_hNK2: NovaScreen (NVS) G Protein-Coupled Receptor Assay for human Neurokinin, NK2 Receptor (AID 2283278);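 note: actives reduce bound radioligand signal relative to DMSO baseline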
# In short: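 Filter-based scintillation counting measured radioligand bound to receptor extracted from CHO cells, 4 hours after compound addition. Chemicals screened first at 25 uM in duplicate, with actives retested in concentration series relative to DMSO.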
# [7] = target: human Muscarinic, M4 Receptor, CHRM4 (gene 1132) (UniProt P08173); test: NVS_GPCR_hM4: NovaScreen (NVS) G Protein-Coupled Receptor Assay for human Muscarinic, M4 Receptor (AID 2283274)
# In short: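 Filter-based scintillation counting of radioligand bound to CHO-expressed human M4 preparations after 1 h; loss of signal fitted versus DMSO. Initial duplicate testing at 25 uM, concentration-response follow-up for actives.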
# [8] = target: Muscarinic acetylcholine receptor M5 (Homo sapiens) (UniProt P08912); test: NVS_GPCR_hM5: NovaScreen (NVS) G Protein-Coupled Receptor Assay for human Muscarinic, M5 Receptor (AID 2283275)
# In short: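 Chemicals passing a primary duplicate screen at 25 uM were run as singleton concentration series, maximum 50 uM. Displacement of a specific radioligand from CHO-extracted receptor was read by filter scintillation after 1 h, relative to DMSO.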
# [9] = target: human Dopamine Receptor D4.4 (DRD4.4), DRD4 (gene 1815) (UniProt P21917); test: NVS_GPCR_hDRD4.4: NovaScreen (NVS) G Protein-Coupled Receptor Assay for human Dopamine Receptor D4.4 (DRD4.4) (AID 2283264)
# In short: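 Filter-binding assay with a tritiated or iodinated ligand, cell-free receptor prepared from CHO, 1 hour. Loss of bound radioactivity versus DMSO; single 25 uM duplicate screen, then concentration-response for actives.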
# [10] = target: human Histamine 1 Receptor (H1), HRH1 (gene 3269) (UniProt P35367); test: NVS_GPCR_hH1: NovaScreen (NVS) G Protein-Coupled Receptor Assay for human Histamine 1 Receptor (H1) (AID 2283268)
# In short: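 Filter-based scintillation detection of radioligand binding to human H1, 1 h incubation; chemicals screened in duplicate at 25 uM, then concentration-response; signal loss relative to DMSO taken as activity.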
# [11] = target: Muscarinic acetylcholine receptor M1 (Homo sapiens) (UniProt P11229); test: NVS_GPCR_hM1: NovaScreen (NVS) G Protein-Coupled Receptor Assay for human Muscarinic, M1 Receptor (AID 2283270)
# In short: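 Actives from a duplicate 25 uM single-point screen were retested in concentration series. Binding measured as displacement of a radioligand from CHO-derived receptor preparation, 1 h incubation, filtration and scintillation counting, analysed as signal loss against DMSO.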
# [12] = target: Muscarinic acetylcholine receptor M2 (Homo sapiens) (UniProt P08172); test: NVS_GPCR_hM2: NovaScreen (NVS) G Protein-Coupled Receptor Assay for human Muscarinic, M2 Receptor (AID 2283273)
# In short: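 CHO-expressed human M2 receptor preparation, competitive displacement of a radioligand read by filter-based scintillation counting after 1 h. Single 25 uM duplicate screen, then concentration-response follow-up of actives; DMSO baseline.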
# [13] = target: Neuropeptide Y receptor type 2 (Homo sapiens) (UniProt P49146); test: NVS_GPCR_hNPY2: NovaScreen (NVS) G Protein-Coupled Receptor Assay for human Neuropeptide Receptor Y2 (NPY2) (AID 2283277)
# In short: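 Chemicals were first tested in duplicate at 25 uM, then actives in singleton concentration series to 50 uM. Tracer binding to SK-N-MC-derived protein measured cell-free after 1 h via filter scintillation; signal loss relative to DMSO.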
# [14] = target: Type-1 angiotensin II receptor (Homo sapiens) (UniProt P30556); test: NVS_GPCR_hAT1: NovaScreen (NVS) G Protein-Coupled Receptor Assay for human Angiotensin II receptor type 1 (AT1) (AID 2283263)
# In short: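 Hits from a 25 uM duplicate screen (threshold e.g. 30% inhibition) were run in concentration-response with 50 uM top concentration. Displacement of specific radioligand from KAN-TS membrane preparations measured after 3 h by filter scintillation, DMSO as baseline.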
# [15] = target: Beta-2 adrenergic receptor (Homo sapiens) (UniProt P07550); test: NVS_GPCR_hAdrb2: NovaScreen (NVS) G Protein-Coupled Receptor Assay for human Adrenergic, Beta 2 Receptor (Adrb2) (AID 2283261)
# In short: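 Compounds screened in duplicate at 25 uM, then actives in concentration series. Human beta-2 receptor from CHO material, cell-free; radioligand displacement after 1 h measured by filtration and scintillation against DMSO baseline.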
# [16] = target: Muscarinic acetylcholine receptor M3 (Homo sapiens) (UniProt P20309); test: NVS_GPCR_hM3: NovaScreen (NVS) G Protein-Coupled Receptor Assay for human Muscarinic, M3 Receptor (AID 2283272)
# In short: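 Radioligand displacement binding on human M3 receptor in CHO-derived membranes, 1 h incubation, filter-based scintillation counting. Primary screen in duplicate at 25 uM; actives followed up in concentration series; loss of signal versus DMSO.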
# [17] = target: human Neurotensin Receptor (NTS), NTSR1 (gene 4923) (UniProt P30989); test: NVS_GPCR_hNTS: NovaScreen (NVS) G Protein-Coupled Receptor Assay for human Neurotensin Receptor (NTS) (AID 2283279)
# In short: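 Compounds competed with a radiolabelled ligand for binding to CHO-derived human neurotensin receptor; bound signal counted after filtration, 1 h. Screened first at a single concentration of 25 uM in duplicate, then concentration series to 50 uM maximum for actives.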
# [18] = target: human Endothelin Receptor Type B (ETB), EDNRB (gene 1910) (UniProt P24530); test: NVS_GPCR_hETB: NovaScreen (NVS) G Protein-Coupled Receptor Assay for human Endothelin Receptor Type B (ETB) (AID 2283267)
# In short: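 Filter-based scintillation readout of radioligand displacement, 4 h, using membranes from human astrocytoma cells. Actives from a 25 uM duplicate screen were retested in concentration-response (top 50 uM) relative to DMSO baseline.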
# Chain of human Dopamine Receptor D2 (DRD2), DRD2 (gene 1813) (P14416 whole entry, looked up): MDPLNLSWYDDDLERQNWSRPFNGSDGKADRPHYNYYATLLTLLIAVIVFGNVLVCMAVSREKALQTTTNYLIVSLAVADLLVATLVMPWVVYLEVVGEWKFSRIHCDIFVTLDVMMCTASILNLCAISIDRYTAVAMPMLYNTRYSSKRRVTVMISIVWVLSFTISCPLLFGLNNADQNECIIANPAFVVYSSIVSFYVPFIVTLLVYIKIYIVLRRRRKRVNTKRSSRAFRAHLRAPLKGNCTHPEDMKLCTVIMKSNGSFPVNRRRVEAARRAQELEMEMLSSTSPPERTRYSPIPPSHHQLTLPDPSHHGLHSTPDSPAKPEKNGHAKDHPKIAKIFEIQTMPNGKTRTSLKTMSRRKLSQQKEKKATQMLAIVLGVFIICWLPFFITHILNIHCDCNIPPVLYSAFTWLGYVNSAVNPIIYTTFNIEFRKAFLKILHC
# Chain of Muscarinic acetylcholine receptor M5 (Homo sapiens) (P08912 whole entry, looked up): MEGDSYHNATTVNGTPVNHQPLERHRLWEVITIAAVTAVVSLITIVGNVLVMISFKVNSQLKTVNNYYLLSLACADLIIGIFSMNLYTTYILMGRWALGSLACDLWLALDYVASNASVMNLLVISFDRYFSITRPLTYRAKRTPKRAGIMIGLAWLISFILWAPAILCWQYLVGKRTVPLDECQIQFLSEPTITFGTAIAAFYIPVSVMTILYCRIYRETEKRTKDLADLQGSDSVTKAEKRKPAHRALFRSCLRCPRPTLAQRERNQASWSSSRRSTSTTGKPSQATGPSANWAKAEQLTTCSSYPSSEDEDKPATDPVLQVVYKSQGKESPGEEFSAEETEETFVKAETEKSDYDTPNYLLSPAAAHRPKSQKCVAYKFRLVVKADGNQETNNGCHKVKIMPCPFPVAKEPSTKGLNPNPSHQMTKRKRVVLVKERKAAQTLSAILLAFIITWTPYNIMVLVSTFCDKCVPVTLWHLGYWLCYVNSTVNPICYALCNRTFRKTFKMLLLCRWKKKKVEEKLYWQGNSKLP
# Chain of human Muscarinic, M4 Receptor, CHRM4 (gene 1132) (P08173 whole entry, looked up): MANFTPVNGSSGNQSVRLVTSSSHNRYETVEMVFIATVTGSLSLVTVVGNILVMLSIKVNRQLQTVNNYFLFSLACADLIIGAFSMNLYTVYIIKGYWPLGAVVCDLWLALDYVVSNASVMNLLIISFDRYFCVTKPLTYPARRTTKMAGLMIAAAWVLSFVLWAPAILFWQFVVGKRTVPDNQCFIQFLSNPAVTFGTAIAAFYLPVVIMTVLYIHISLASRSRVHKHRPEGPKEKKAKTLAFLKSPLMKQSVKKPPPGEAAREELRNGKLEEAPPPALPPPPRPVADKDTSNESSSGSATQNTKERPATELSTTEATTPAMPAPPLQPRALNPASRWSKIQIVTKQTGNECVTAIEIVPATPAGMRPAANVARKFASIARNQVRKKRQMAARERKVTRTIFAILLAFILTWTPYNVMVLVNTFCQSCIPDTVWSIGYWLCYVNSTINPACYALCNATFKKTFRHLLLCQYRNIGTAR
# Chain of D(1A) dopamine receptor (Homo sapiens) (P21728 whole entry, looked up): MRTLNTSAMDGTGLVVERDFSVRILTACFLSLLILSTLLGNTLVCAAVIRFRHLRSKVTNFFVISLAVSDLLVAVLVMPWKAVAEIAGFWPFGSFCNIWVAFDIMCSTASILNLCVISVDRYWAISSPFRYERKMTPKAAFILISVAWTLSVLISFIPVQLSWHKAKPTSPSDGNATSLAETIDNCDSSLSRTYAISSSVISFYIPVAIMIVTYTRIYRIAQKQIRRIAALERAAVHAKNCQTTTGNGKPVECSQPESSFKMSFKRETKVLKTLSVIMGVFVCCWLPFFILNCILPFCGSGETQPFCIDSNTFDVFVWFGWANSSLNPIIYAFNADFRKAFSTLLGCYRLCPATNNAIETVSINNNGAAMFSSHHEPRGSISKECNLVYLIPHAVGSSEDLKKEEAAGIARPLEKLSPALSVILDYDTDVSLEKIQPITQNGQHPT
# Chain of human Adrenergic, Alpha 2c Receptor (Adra2C), ADRA2C (gene 152) (P18825 whole entry, looked up): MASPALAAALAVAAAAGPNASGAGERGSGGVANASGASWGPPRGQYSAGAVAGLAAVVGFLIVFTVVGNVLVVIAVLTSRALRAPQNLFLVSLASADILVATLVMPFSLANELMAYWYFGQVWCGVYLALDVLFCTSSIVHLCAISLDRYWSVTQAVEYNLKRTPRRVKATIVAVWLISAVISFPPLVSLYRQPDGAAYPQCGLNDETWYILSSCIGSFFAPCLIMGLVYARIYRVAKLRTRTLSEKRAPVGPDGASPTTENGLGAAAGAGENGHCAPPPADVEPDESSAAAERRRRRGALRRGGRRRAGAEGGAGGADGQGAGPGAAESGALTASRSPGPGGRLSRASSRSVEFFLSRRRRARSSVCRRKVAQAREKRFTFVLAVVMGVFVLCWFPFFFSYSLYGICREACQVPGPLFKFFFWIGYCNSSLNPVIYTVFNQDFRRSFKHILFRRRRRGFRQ
# Chain of human Neurokinin, NK2 Receptor, TACR2 (gene 6865) (P21452 whole entry, looked up): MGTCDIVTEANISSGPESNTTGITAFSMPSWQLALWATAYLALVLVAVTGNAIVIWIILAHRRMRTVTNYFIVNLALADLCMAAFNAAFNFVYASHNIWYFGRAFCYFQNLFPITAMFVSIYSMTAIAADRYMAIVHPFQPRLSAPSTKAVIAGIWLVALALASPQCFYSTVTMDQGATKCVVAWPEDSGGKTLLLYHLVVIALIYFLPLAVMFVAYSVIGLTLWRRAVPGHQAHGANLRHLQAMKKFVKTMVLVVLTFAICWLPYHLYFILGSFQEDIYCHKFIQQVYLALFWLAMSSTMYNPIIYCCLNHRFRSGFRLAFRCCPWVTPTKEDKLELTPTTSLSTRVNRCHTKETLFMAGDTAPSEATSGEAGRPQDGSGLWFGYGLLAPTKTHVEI
# Chain of human Dopamine Receptor D4.4 (DRD4.4), DRD4 (gene 1815) (P21917 whole entry, looked up): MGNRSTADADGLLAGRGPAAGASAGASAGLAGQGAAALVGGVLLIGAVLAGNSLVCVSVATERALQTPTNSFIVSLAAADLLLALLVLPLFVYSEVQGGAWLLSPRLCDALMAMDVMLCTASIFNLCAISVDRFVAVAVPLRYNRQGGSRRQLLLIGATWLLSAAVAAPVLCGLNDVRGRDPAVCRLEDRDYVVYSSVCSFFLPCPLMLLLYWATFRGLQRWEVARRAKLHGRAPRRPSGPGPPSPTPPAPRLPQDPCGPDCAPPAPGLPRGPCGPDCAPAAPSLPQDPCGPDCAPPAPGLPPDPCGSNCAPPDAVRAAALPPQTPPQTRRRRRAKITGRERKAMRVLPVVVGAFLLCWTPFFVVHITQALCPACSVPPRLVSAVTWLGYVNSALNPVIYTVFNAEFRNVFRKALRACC
# Chain of Type-1 angiotensin II receptor (Homo sapiens) (P30556 whole entry, looked up): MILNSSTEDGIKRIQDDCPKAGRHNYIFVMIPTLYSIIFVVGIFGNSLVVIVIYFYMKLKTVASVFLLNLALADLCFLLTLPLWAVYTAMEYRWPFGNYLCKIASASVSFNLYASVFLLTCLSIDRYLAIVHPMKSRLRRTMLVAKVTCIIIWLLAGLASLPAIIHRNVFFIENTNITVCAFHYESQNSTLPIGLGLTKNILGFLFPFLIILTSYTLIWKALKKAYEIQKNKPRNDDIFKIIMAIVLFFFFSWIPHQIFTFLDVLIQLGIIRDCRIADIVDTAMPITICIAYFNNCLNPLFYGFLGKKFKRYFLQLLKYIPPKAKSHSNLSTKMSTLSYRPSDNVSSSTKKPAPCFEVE
# Chain of Muscarinic acetylcholine receptor M1 (Homo sapiens) (P11229 whole entry, looked up): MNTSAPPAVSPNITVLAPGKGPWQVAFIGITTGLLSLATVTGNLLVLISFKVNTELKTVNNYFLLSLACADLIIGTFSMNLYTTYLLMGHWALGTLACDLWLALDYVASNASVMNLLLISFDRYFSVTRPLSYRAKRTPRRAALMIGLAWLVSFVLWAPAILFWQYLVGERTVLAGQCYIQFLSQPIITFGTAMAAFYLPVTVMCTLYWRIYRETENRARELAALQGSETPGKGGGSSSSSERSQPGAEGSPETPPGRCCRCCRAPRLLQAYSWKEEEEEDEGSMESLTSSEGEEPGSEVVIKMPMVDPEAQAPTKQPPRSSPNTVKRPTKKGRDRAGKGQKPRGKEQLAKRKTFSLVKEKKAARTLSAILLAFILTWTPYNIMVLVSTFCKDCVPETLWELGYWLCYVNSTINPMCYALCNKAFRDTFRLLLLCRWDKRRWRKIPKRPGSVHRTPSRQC
# Chain of human Histamine 1 Receptor (H1), HRH1 (gene 3269) (P35367 whole entry, looked up): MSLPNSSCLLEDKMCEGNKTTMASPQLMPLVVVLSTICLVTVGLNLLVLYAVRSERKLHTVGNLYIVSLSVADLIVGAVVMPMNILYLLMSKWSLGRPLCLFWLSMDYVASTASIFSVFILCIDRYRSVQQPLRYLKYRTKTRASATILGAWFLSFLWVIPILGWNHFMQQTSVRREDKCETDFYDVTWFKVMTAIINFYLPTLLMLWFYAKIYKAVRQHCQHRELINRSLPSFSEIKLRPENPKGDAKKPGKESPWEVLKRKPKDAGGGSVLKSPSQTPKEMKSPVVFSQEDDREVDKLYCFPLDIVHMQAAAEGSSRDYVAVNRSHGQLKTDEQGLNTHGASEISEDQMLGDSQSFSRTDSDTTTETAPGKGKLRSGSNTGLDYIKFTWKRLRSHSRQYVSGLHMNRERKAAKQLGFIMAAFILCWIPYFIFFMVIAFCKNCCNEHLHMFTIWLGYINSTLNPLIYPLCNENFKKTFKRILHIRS
# Chain of human Adrenergic, Beta 3 Receptor (Adrb3), ADRB3 (gene 155) (P13945 whole entry, looked up): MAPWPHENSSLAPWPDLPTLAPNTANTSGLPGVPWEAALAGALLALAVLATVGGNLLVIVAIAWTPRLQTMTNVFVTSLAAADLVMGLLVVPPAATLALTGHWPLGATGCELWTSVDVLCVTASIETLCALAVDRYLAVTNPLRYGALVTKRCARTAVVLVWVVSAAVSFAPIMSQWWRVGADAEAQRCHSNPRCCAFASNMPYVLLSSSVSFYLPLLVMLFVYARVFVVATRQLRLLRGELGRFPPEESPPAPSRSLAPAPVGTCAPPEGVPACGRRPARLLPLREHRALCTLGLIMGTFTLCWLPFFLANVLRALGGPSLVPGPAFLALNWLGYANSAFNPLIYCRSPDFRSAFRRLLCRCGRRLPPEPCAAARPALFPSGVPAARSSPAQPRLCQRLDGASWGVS
structure (smiles),measurement,setting,value
NC(=O)N1C(=O)C(C(=O)c2cc(Cl)cs2)c2cc(F)c(Cl)cc21 (configuration not stated),AC50,[1],25 µM (active)
same,outcome,[2],inactive
CC[C@H](c1ccc(O)cc1)[C@@H](CC)c1ccc(O)cc1,outcome,[1],inactive
same,outcome,[3],inactive
same,AC50,[4],6.99 µM (active)
CC(C)(C)c1ccc(O)c(C(C)(C)C)c1,outcome,[5],inactive
Cc1cc(CCN2CCN(c3nsc4ccccc34)CC2)cc2c1NC(=O)CC2(C)C,AC50,[6],5.07 µM (active)
CN1CCC[C@H]1c1cccnc1,outcome,[7],inactive
same,outcome,[8],inactive
Oc1cc2ccccc2c2ccccc12,outcome,[6],inactive
Cc1oc(-c2ccccc2)nc1CCOc1ccc(C[C@H](Nc2ccccc2C(=O)c2ccccc2)C(=O)O)cc1,AC50,[1],13.6 µM (active)
same,outcome,[9],inactive
same,AC50,[10],35.5 µM (active)
same,AC50,[2],12.1 µM (active)
same,outcome,[11],inactive
same,outcome,[8],inactive
same,outcome,[6],inactive
CCCCCCCCCCCCCC[N+](C)(C)C,AC50,[2],4.57 µM (active)
same,AC50,[12],1.07 µM (active)
same,AC50,[6],4.81 µM (active)
CCCCC(CC)COC(=O)CCCCC(=O)OCC(CC)CCCC (configuration not stated),outcome,[13],inactive
O=C(O)Cc1cc(I)c(Oc2cc(I)c(O)c(I)c2)c(I)c1,outcome,[14],inactive
NC(=O)N(O)[C@@H]1C=C[C@H](Oc2cccc(Oc3ccc(F)cc3)c2)C1,outcome,[15],inactive
same,outcome,[3],inactive
same,outcome,[4],inactive
same,AC50,[2],25 µM (active)
same,outcome,[16],inactive
same,AC50,[7],25 µM (active)
same,outcome,[8],inactive
same,outcome,[6],inactive
same,AC50,[17],8.13 µM (active)
N#C[C@@H]1CC(F)(F)CN1C(=O)CNC1CC2CCC(C1)N2c1ncccn1 (some centres not stated),AC50,[5],9.53 µM (active)
C#C[C@]1(O)CC[C@H]2[C@@H]3CCC4=CC(=O)CC[C@@H]4[C@H]3CC[C@@]21C,outcome,[18],inactive
same,outcome,[6],inactive
CC1=C(/C=C/C(C)=C/C=C/C(C)=C/C(=O)O)C(C)(C)CCC1,AC50,[9],1.8 µM (active)
CCCCCCCCCCCCc1ccccc1S(=O)(=O)O,AC50,[1],7.16 µM (active)
same,AC50,[15],21.7 µM (active)
same,AC50,[14],8.83 µM (active)
same,AC50,[9],9.01 µM (active)
same,AC50,[4],18.5 µM (active)
same,AC50,[10],25.2 µM (active)
same,AC50,[2],6.99 µM (active)
same,AC50,[11],18.4 µM (active)
same,AC50,[16],41 µM (active)
same,AC50,[7],33.5 µM (active)
same,AC50,[8],17.2 µM (active)
same,AC50,[6],38 µM (active)
